Inconclusive results are not listed. The source made the active and inactive calls. Calls follow the shape of the dose curve; as a rule, active = well fitted inhibition curve with a large enough effect; inconclusive = small, poorly fitted or top-dose-only effect; inactive = flat fitted curve, though single readings scatter.
tested on: DIV14; test: qHTS profiling for inhibitors of Plasmodium falciparum proliferation (AID 504749); also: nearly all actives have a fitted effect of over 60% in size;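 as to activity, negative = inhibition: 0% = DMSO vehicle and full inhibition = artemisinin control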; conditions: P. falciparum in erythrocytes, SYBR Green DNA, 72 h; series mostly up to 28.7 µM; activity, negative = inhibition: at the top concentration
Outline: (§1)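 SYBR Green fluorescence of parasite DNA, read after lysis and overnight dark incubation, measured growth over 72 h in erythrocyte culture at 0.3% parasitemia and 2.5% hematocrit. Data normalised to DMSO and 0.29 uM artemisinin, with plate-drift correction.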
Potency is read from the fitted curve at half-maximal effect.

For Cn1cc(NC(=O)c2cc(NC(=O)c3cc(NC=O)cn3C)cn2C)cc1C(=O)NCCC(=N)N, which Potency is on record?
Its Potency is 3.38 µM (active).

How did the Potency turn out when CCCCCCCCCCCCCCCCOCCOCCOCCOCCOCCOCCOCCOCCOCCOCCOCCOCCOCCOCCOCCOCCOCCOCCOCCOCCO was run?
Its Potency is 13.5 µM (active).

How did the “activity, negative = inhibition” value turn out when C=CCN1CCCC1CNC(=O)c1cc(S(N)(=O)=O)cc(OC)c1OC (stereo not given) was run?
The value was -11.4% (inactive).

Which Potency does the source give for CC(=O)c1ccc2c(c1)N(CCCN1CCN(CCO)CC1)c1ccccc1S2 here?
The Potency was 7.57 µM (active).

Which “activity, negative = inhibition” value does the source give for C[C@]12CCC(=O)C[C@@H]1CC[C@@H]1[C@@H]2CC[C@]2(C)C=CC[C@@H]12 here?
The value was -0.586% (inactive).

Which “activity, negative = inhibition” value does the source give for Cc1ccc(S(=O)(=O)O)cc1C here?
Its value is 17.9% (inactive).

With NCC[C@H](O)C(=O)N[C@@H]1C[C@H](N)[C@@H](O[C@H]2O[C@H](CN)[C@@H](O)[C@H](O)[C@H]2O)[C@H](O)[C@H]1O[C@H]1O[C@H](CO)[C@@H](O)[C@H](N)[C@H]1O as the compound, how does the “activity, negative = inhibition” value read?
The value was -5.76% (inactive).

For C=CC[N+]1([C@H]2C[C@H]3[C@@H]4CC[C@H]5C[C@H](O)[C@@H](N6CCOCC6)C[C@]5(C)[C@H]4CC[C@]3(C)[C@H]2OC(C)=O)CCCC1, which “activity, negative = inhibition” value is on record?
Its value is -15.9% (inactive).

With Cn1c(=O)c2c(ncn2CCOC(=O)C(C)(C)Oc2ccc(Cl)cc2)n(C)c1=O as the compound, how does the “activity, negative = inhibition” value read?
The value was -10.7% (inactive).

For O=C(CCCN1CCC(C(=O)c2ccc(F)cc2)CC1)c1ccc(F)cc1, which Potency is on record?
The Potency was 0.757 µM (active).

With Cc1ncc(C[n+]2csc(CCO)c2C)c(N)n1 as the compound, how does the “activity, negative = inhibition” value read?
Its value is -11.6% [at 12.8 µM] (inactive).

With N=C(N)c1ccc(/C=C/c2ccc(C(=N)N)cc2O)cc1 as the compound, how does the Potency read?
The Potency was 6.75 µM (active).

For Cc1c(C)c2c(c(C)c1OC(=O)CCC(=O)O)CC[C@@](C)(CCC[C@H](C)CCC[C@H](C)CCCC(C)C)O2, which “activity, negative = inhibition” value is on record?
The value was 7.31% (inactive).

How did the “activity, negative = inhibition” value turn out when CC1CC(OC(=O)C(O)c2ccccc2)CC(C)(C)C1 (stereo not given) was run?
Its value is -6.46% (inactive).

Which Potency does the source give for C=CC[C@@H]1/C=C(\C)C[C@H](C)C[C@H](OC)[C@H]2O[C@@](O)(C(=O)C(=O)N3CCCC[C@H]3C(=O)O[C@H](/C(C)=C/[C@@H]3CC[C@@H](O)[C@H](OC)C3)[C@H](C)[C@@H](O)CC1=O)[C@H](C)C[C@@H]2OC here?
The Potency was 1.69 µM (active).

COC(=O)[C@@H](N)CS was tested. Which “activity, negative = inhibition” value did it give?
The value was 5.28% (inactive).

tested on: DIV17; test: as above; conditions: P. falciparum in erythrocytes, SYBR Green DNA, 72 h; series mostly up to 28.7 µM; activity, negative = inhibition: at the top concentration
Outline: as §1

Cn1cc(NC(=O)c2cc(NC(=O)c3cc(NC=O)cn3C)cn2C)cc1C(=O)NCCC(=N)N was tested. Which Potency did it give?
The Potency was 3.79 µM (active).

With CCCCCCCCCCCCCCCCOCCOCCOCCOCCOCCOCCOCCOCCOCCOCCOCCOCCOCCOCCOCCOCCOCCOCCOCCOCCO as the compound, how does the Potency read?
The Potency was 13.5 µM (active).

C=CCN1CCCC1CNC(=O)c1cc(S(N)(=O)=O)cc(OC)c1OC (stereo not given) was tested. Which “activity, negative = inhibition” value did it give?
Its value is -17% (inactive).

CC(=O)c1ccc2c(c1)N(CCCN1CCN(CCO)CC1)c1ccccc1S2 was tested. Which Potency did it give?
Its Potency is 12 µM (active).

For C[C@]12CCC(=O)C[C@@H]1CC[C@@H]1[C@@H]2CC[C@]2(C)C=CC[C@@H]12, which “activity, negative = inhibition” value is on record?
The value was 1.51% (inactive).

With Cc1ccc(S(=O)(=O)O)cc1C as the compound, how does the “activity, negative = inhibition” value read?
Its value is -2.15% (inactive).

For NCC[C@H](O)C(=O)N[C@@H]1C[C@H](N)[C@@H](O[C@H]2O[C@H](CN)[C@@H](O)[C@H](O)[C@H]2O)[C@H](O)[C@H]1O[C@H]1O[C@H](CO)[C@@H](O)[C@H](N)[C@H]1O, which “activity, negative = inhibition” value is on record?
Its value is -3% (inactive).

For COC(=O)CCC[N+](C)(C)C, which “activity, negative = inhibition” value is on record?
The value was -6.14% (inactive).

With CC(C)=CCC/C(C)=C/C=C/C(C)=C/C=C/C(C)=C/C=C/C=C(C)/C=C/C=C(C)/C=C/C=C(\C)CCC=C(C)C as the compound, how does the “activity, negative = inhibition” value read?
Its value is -28.6% (inactive).

Which “activity, negative = inhibition” value does the source give for C=CC[N+]1([C@H]2C[C@H]3[C@@H]4CC[C@H]5C[C@H](O)[C@@H](N6CCOCC6)C[C@]5(C)[C@H]4CC[C@]3(C)[C@H]2OC(C)=O)CCCC1 here?
Its value is -15.6% (inactive).

Which “activity, negative = inhibition” value does the source give for Cn1c(=O)c2c(ncn2CCOC(=O)C(C)(C)Oc2ccc(Cl)cc2)n(C)c1=O here?
Its value is -27.2% (inactive).

With O=C(CCCN1CCC(C(=O)c2ccc(F)cc2)CC1)c1ccc(F)cc1 as the compound, how does the Potency read?
Its Potency is 4.78 µM (active).

Which “activity, negative = inhibition” value does the source give for CC(C)NCC(O)COc1ccccc1-n1cccc1 (stereo not given) here?
Its value is 13.6% (inactive).

How did the “activity, negative = inhibition” value turn out when Cc1ncc(C[n+]2csc(CCO)c2C)c(N)n1 was run?
Its value is -0.936% [at 12.8 µM] (inactive).

With COc1ccc2nc(NC(=O)Nc3ccccc3)sc2c1 as the compound, how does the Potency read?
Its Potency is 4.78 µM (active).

N=C(N)c1ccc(/C=C/c2ccc(C(=N)N)cc2O)cc1 was tested. Which Potency did it give?
Its Potency is 6.01 µM (active).

Cc1c(C)c2c(c(C)c1OC(=O)CCC(=O)O)CC[C@@](C)(CCC[C@H](C)CCC[C@H](C)CCCC(C)C)O2 was tested. Which “activity, negative = inhibition” value did it give?
Its value is -3.39% (inactive).

CC1CC(OC(=O)C(O)c2ccccc2)CC(C)(C)C1 (stereo not given) was tested. Which “activity, negative = inhibition” value did it give?
Its value is -1.23% (inactive).

With C=CC[C@@H]1/C=C(\C)C[C@H](C)C[C@H](OC)[C@H]2O[C@@](O)(C(=O)C(=O)N3CCCC[C@H]3C(=O)O[C@H](/C(C)=C/[C@@H]3CC[C@@H](O)[C@H](OC)C3)[C@H](C)[C@@H](O)CC1=O)[C@H](C)C[C@@H]2OC as the compound, how does the Potency read?
The Potency was 1.69 µM (active).

From PubChem BioAssay (NCATS)
